Measured values as given in PubChem BioAssay (NCATS).
Records with an inconclusive call do not appear. Activity calls are given as the source filed them. The call rests on the fitted dose curve; in most records, active means well fitted cell-killing curve with a large enough effect; inconclusive means small, poorly fitted or top-dose-only effect, or effect the other way; inactive means flat fitted curve, though single readings scatter.

Columns and labels:
Assay in all cases: Primary qHTS to identify gynecologic anti-cancer compounds using libraries of approved drugs and bioactive compounds (AID 1345084); further: nearly all actives have a fitted effect of over 55% in size
C33A = settings: Gynecologic cancer cell panel viability, ATPlite luminescence, 48 h; series mostly up to 57.5 µM
Summary of the method: (§1)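 Cells, 1,000 per well, plated 16 h, then exposed 48 h at 37 C to compounds. Viability by ATPlite luminescence after 15 min at room temperature.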

CAOV3 = settings: Gynecologic cancer cell panel viability, ATPlite luminescence, 48 h; series mostly up to 57.5 µM
Summary of the method: as §1

CASKI = settings: Gynecologic cancer cell panel viability, ATPlite luminescence, 48 h; series mostly up to 57.5 µM
Summary of the method: as §1

Es-2 = settings: Gynecologic cancer cell panel viability, ATPlite luminescence, 48 h; series mostly up to 57.5 µM
Summary of the method: as §1

HeLa = settings: Gynecologic cancer cell panel viability, ATPlite luminescence, 48 h; series mostly up to 57.5 µM
Summary of the method: as §1

Hek293T = settings: Gynecologic cancer cell panel viability, ATPlite luminescence, 48 h, control line for the selectivity index; series mostly up to 57.5 µM
Summary of the method: as §1

JEG-3 = settings: Gynecologic cancer cell panel viability, ATPlite luminescence, 48 h; series mostly up to 57.5 µM
Summary of the method: as §1

OV90 = settings: Gynecologic cancer cell panel viability, ATPlite luminescence, 48 h; series mostly up to 57.5 µM
Summary of the method: as §1

PA-1 = settings: Gynecologic cancer cell panel viability, ATPlite luminescence, 48 h; series mostly up to 57.5 µM
Summary of the method: as §1

Tov-21-G = settings: Gynecologic cancer cell panel viability, ATPlite luminescence, 48 h; series mostly up to 57.5 µM
Summary of the method: as §1

Tov112D = settings: Gynecologic cancer cell panel viability, ATPlite luminescence, 48 h; series mostly up to 57.5 µM
Summary of the method: as §1
On the % scale 0 is the no-effect control and ±100 the full control effect.

CN(C)CCOC(C)(c1ccccc1)c1ccc(Cl)cc1 (stereo unspecified)
inactive: Potency (C33A) | Potency (CAOV3) | Potency (CASKI) | Potency (Es-2) | Potency (HeLa) | Potency (Hek293T) | Potency (JEG-3) | Potency (OV90) | Potency (PA-1) | Potency (Tov-21-G) | Potency (Tov112D)

CCC(C)C(=O)O[C@H]1[C@H](O)[C@@]2(COC(C)=O)C(CC1(C)C)C1=CCC3[C@@]4(C)CC[C@H](O[C@@H]5O[C@H](C(=O)O)[C@@H](O)[C@H](O)[C@H]5O)[C@@](C)(CO)C4CC[C@@]3(C)[C@]1(C)C[C@@H]2O (stereo partly specified)
inactive: activity change, negative = cytotoxicity (C33A) -3% [at 11.6 µM] | activity change, negative = cytotoxicity (CAOV3) -4.8% [at 11.6 µM] | activity change, negative = cytotoxicity (CASKI) 10.3% [at 11.6 µM] | activity change, negative = cytotoxicity (Es-2) 5.26% [at 11.6 µM] | activity change, negative = cytotoxicity (HeLa) 8.08% [at 11.6 µM] | activity change, negative = cytotoxicity (Hek293T) 5.16% [at 11.6 µM] | activity change, negative = cytotoxicity (JEG-3) 9.72% [at 11.6 µM] | activity change, negative = cytotoxicity (OV90) 0.006% [at 11.6 µM] | activity change, negative = cytotoxicity (PA-1) 5.51% [at 11.6 µM] | activity change, negative = cytotoxicity (Tov-21-G) 17.2% [at 11.6 µM] | activity change, negative = cytotoxicity (Tov112D) 6.69% [at 11.6 µM]

CCOc1cccc(NC(=O)c2ccc(N3CCCC3)c(C(F)(F)F)c2)c1
inactive: Potency (C33A) | Potency (CAOV3) | Potency (CASKI) | Potency (Es-2) | Potency (HeLa) | Potency (Hek293T) | Potency (JEG-3) | Potency (OV90) | Potency (PA-1) | Potency (Tov-21-G) | Potency (Tov112D)

Cc1cnc(-c2ccccc2C(C)C)nc1NCc1ccc(-n2ccnn2)cc1
inactive: Potency (C33A) | Potency (CAOV3) | Potency (CASKI) | Potency (Es-2) | Potency (HeLa) | Potency (Hek293T) | Potency (JEG-3) | Potency (OV90) | Potency (PA-1) | Potency (Tov-21-G) | Potency (Tov112D)

C=C1C(=O)O[C@@H]2C[C@H](C)C3=CC(=O)[C@H](O)[C@@]3(C)C[C@H]12
inactive: Potency (C33A) | Potency (CAOV3) | Potency (CASKI) | Potency (Es-2) | Potency (HeLa) | Potency (Hek293T) | Potency (JEG-3) | Potency (OV90) | Potency (PA-1) | Potency (Tov-21-G) | Potency (Tov112D)

CC1(C)CC[C@]2(C(=O)O)CC[C@]3(C)C(=CCC4[C@@]5(C)C[C@@H](O)[C@H](O)[C@@](C)(CO)C5CC[C@]43C)[C@@H]2[C@@H]1O (stereo partly specified)
inactive: Potency (C33A) | Potency (CAOV3) | Potency (CASKI) | Potency (Es-2) | Potency (HeLa) | Potency (Hek293T) | Potency (JEG-3) | Potency (OV90) | Potency (PA-1) | Potency (Tov-21-G) | Potency (Tov112D)

CCc1cc2c(cc1CC)CC(NCC(O)c1ccc(O)c3[nH]c(=O)ccc13)C2 (stereo unspecified)
inactive: Potency (C33A) | Potency (CAOV3) | Potency (CASKI) | Potency (Es-2) | Potency (HeLa) | Potency (Hek293T) | Potency (JEG-3) | Potency (OV90) | Potency (PA-1) | Potency (Tov-21-G) | Potency (Tov112D)

CC/C=C\CC1C(=O)C=CC1(CCCCC1CCC(=O)O1)OC(C)=O (stereo unspecified)
inactive: Potency (C33A) | Potency (CAOV3) | Potency (CASKI) | Potency (Es-2) | Potency (HeLa) | Potency (Hek293T) | Potency (JEG-3) | Potency (OV90) | Potency (PA-1) | Potency (Tov-21-G) | Potency (Tov112D)

C/C=C/C=C/C=C/C(=O)O[C@@H]1C=C(CO)C(O)(C(=O)OC)[C@@]2(C)CCCC(C)(C)C12 (stereo partly specified)
inactive: Potency (C33A) | Potency (CAOV3) | Potency (CASKI) | Potency (Es-2) | Potency (HeLa) | Potency (Hek293T) | Potency (JEG-3) | Potency (OV90) | Potency (PA-1) | Potency (Tov-21-G) | Potency (Tov112D)

C/C(=C\CCC(C)C1=CCC2(C)OC3=C(CC12)C(=O)C(O)CC3)CO (stereo unspecified)
inactive: Potency (C33A) | Potency (CAOV3) | Potency (CASKI) | Potency (Es-2) | Potency (HeLa) | Potency (Hek293T) | Potency (JEG-3) | Potency (OV90) | Potency (PA-1) | Potency (Tov-21-G) | Potency (Tov112D)

NC(N)=N/N=C/c1ccccc1Cl
inactive: Potency (C33A) | Potency (CAOV3) | Potency (CASKI) | Potency (Es-2) | Potency (HeLa) | Potency (Hek293T) | Potency (JEG-3) | Potency (OV90) | Potency (PA-1) | Potency (Tov-21-G) | Potency (Tov112D)

OC[C@H]1O[C@@H](OC/C=C/c2ccc(O)cc2)[C@H](O)[C@@H](O)[C@@H]1O
inactive: Potency (C33A) | Potency (CAOV3) | Potency (CASKI) | Potency (Es-2) | Potency (HeLa) | Potency (Hek293T) | Potency (JEG-3) | Potency (OV90) | Potency (PA-1) | Potency (Tov-21-G) | Potency (Tov112D)

COc1ccc2c(c1O[C@H]1CCNC1)CCC2
inactive: Potency (C33A) | Potency (CAOV3) | Potency (CASKI) | Potency (Es-2) | Potency (HeLa) | Potency (Hek293T) | Potency (JEG-3) | Potency (OV90) | Potency (PA-1) | Potency (Tov-21-G) | Potency (Tov112D)

O=C(Nc1nnc(-c2ccc3c(c2)OCCO3)o1)C1CCCCC1
inactive: Potency (C33A) | Potency (CAOV3) | Potency (CASKI) | Potency (Es-2) | Potency (HeLa) | Potency (Hek293T) | Potency (JEG-3) | Potency (OV90) | Potency (PA-1) | Potency (Tov-21-G) | Potency (Tov112D)

O=c1cc(OCc2ccc(F)cc2)ccn1-c1ccc(OCCN2CCCC2)cc1
inactive: Potency (C33A) | Potency (CAOV3) | Potency (CASKI) | Potency (Es-2) | Potency (HeLa) | Potency (Hek293T) | Potency (JEG-3) | Potency (OV90) | Potency (PA-1) | Potency (Tov-21-G) | Potency (Tov112D)

CCOC(=O)C1(CCOc2ccccc2)CCN(Cc2ccc(O)c(Cl)c2)CC1
inactive: Potency (C33A) | Potency (CAOV3) | Potency (CASKI) | Potency (Es-2) | Potency (HeLa) | Potency (Hek293T) | Potency (JEG-3) | Potency (OV90) | Potency (PA-1) | Potency (Tov-21-G) | Potency (Tov112D)
